These results are taken from PubChem BioAssay (NCI).

This is part of a sample that, as a whole, favours compounds with a hit. Of some 83,000 tested, about 20% had one in any assay.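 Single-concentration screen, 48 h exposure, 96-well plates. Endpoint: percent growth. Below 10 = active.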 A number with no mark means an inactive call. Activity calls are given as the source filed them.

Common to all, as to assay: NCI-60 one-dose screen, 48 h (100 = growth as untreated, 0 = no growth, -100 = all killed)
The test system of one experiment is SR leukemia. Conditions: 10 µM unless noted.
Another experiment has as its system RPMI-8226 leukemia. The note with it: 10 µM.
The subject of another experiment is OVCAR-8 ovarian. The note with it: 10 µM unless noted.
The next experiment has as its system OVCAR-5 ovarian. The note with it: 10 µM unless noted.
In a further experiment the test system is OVCAR-4 ovarian. The note with it: 10 µM unless noted.
Another experiment concerns SK-OV-3 ovarian. Conditions: 10 µM.
The test system of another experiment is IGROV1 ovarian. The note with it: 10 µM unless noted.
The test system of the next experiment is OVCAR-3 ovarian. Conditions: 10 µM unless noted.
In the next experiment the test system is HS 578T breast. The note with it: 10 µM unless noted.
The subject of another experiment is T-47D breast. The note with it: 10 µM.
The next experiment concerns BT-549 breast. Conditions: 10 µM unless noted.
The next experiment concerns MDA-MB-435 melanoma. Conditions: 10 µM unless noted.
A further experiment relates to SW-620 colon. The note with it: 10 µM unless noted.
In a further experiment the test system is MCF7 breast. The note with it: 10 µM unless noted.
Another experiment deals with HCT-116 colon. The note with it: 10 µM unless noted.
In a further experiment the test system is HCC-2998 colon. Conditions: 10 µM unless noted.
A further experiment relates to KM12 colon. The note with it: 10 µM unless noted.
Another experiment concerns NCI/ADR-RES ovarian. The note with it: 10 µM unless noted.

For `Cn1cc(C(=O)NCCC(=N)N)cc1NC(=O)CN=C(N)N`, the growth in the experiment on SR leukemia is 104%; in the experiment with RPMI-8226 leukemia, 110%; in the experiment on OVCAR-8 ovarian, 106%; in the experiment with OVCAR-5 ovarian, 88.9%; in the experiment with OVCAR-4 ovarian, 105%; in the experiment with SK-OV-3 ovarian, 110%. In addition, the growth in the experiment with IGROV1 ovarian was 106%; in the experiment with OVCAR-3 ovarian it was 112%; in the experiment with HS 578T breast, 92.4%; in the experiment on T-47D breast, 110%; in the experiment on BT-549 breast, 99.9%; with MDA-MB-435 melanoma it was 111%. Further, the growth in the experiment on SW-620 colon is 106%; in the experiment on MCF7 breast it was 111%; with HCT-116 colon, 92.6%; with HCC-2998 colon it was 88.6%; in the experiment on KM12 colon, 104%.

Consider `O=c1onc(-c2ccccc2)c2ccccc12`, for which the growth is 101% in the experiment with SR leukemia; 98.4% with RPMI-8226 leukemia; 103% in the experiment on OVCAR-8 ovarian; 116% in the experiment with OVCAR-5 ovarian; 106% in the experiment on OVCAR-4 ovarian; 112% in the experiment on SK-OV-3 ovarian. Also, the growth is 113% in the experiment with IGROV1 ovarian; 113% in the experiment on OVCAR-3 ovarian; 103% with NCI/ADR-RES ovarian; 97.8% in the experiment with T-47D breast; 118% in the experiment on BT-549 breast; 105% in the experiment on MDA-MB-435 melanoma. Further, the growth in the experiment on SW-620 colon was 103%; in the experiment with MCF7 breast, 102%; with HCT-116 colon it was 113%; with HCC-2998 colon it was 98.9%; in the experiment on KM12 colon, 110%.

Turning to `COc1ccc2nc(-n3nc(C)cc3C)c(-n3nc(C)cc3C)nc2c1`, the growth is 95% with SR leukemia; 102% in the experiment with RPMI-8226 leukemia; 126% in the experiment with OVCAR-8 ovarian; 103% in the experiment on OVCAR-5 ovarian; 111% with OVCAR-4 ovarian; 113% in the experiment on SK-OV-3 ovarian. For the same compound, the growth in the experiment on IGROV1 ovarian was 113%; with OVCAR-3 ovarian it was 126%; in the experiment on NCI/ADR-RES ovarian, 100%; in the experiment with T-47D breast, 105%; in the experiment on BT-549 breast, 104%; in the experiment with MDA-MB-435 melanoma, 102%. The growth was 107% with SW-620 colon, 109% in the experiment on MCF7 breast, 96% in the experiment with HCT-116 colon and 89.8% with HCC-2998 colon.

On to `COc1nc2c(cc1S(=O)(=O)c1ccccc1)CCc1c-2cnn1-c1ccccc1Cl`, for which the growth is 37.9% in the experiment with SR leukemia; 56.8% in the experiment on RPMI-8226 leukemia; 59.8% with OVCAR-8 ovarian; 70.6% in the experiment with OVCAR-5 ovarian; 67.8% in the experiment with OVCAR-4 ovarian; 85.7% in the experiment with SK-OV-3 ovarian. Also, the growth was 77.1% with IGROV1 ovarian; 70.8% in the experiment on OVCAR-3 ovarian; 68.4% in the experiment with HS 578T breast; 26.5% in the experiment on T-47D breast; 51.8% in the experiment with BT-549 breast; 65.7% in the experiment with MDA-MB-435 melanoma. Also, the growth is 79.1% in the experiment on SW-620 colon; 42.2% in the experiment on MCF7 breast; 48.4% in the experiment with HCT-116 colon; 77.7% in the experiment on HCC-2998 colon; 49.7% in the experiment on KM12 colon.

Regarding `COc1cc(/C=C/C(=O)C2=C(/C=C/c3ccc(O)c(OC)c3)NC(=O)NC2c2ccc(O)c(OC)c2)ccc1O` (centres undefined), the growth in the experiment on SR leukemia is 79%; with RPMI-8226 leukemia, 76.2%; in the experiment with OVCAR-8 ovarian, 86.3%; with OVCAR-5 ovarian, 94.2%; in the experiment on OVCAR-4 ovarian it was 93%; in the experiment with SK-OV-3 ovarian it was 116%. The growth in the experiment with IGROV1 ovarian was 113%; in the experiment with OVCAR-3 ovarian, 104%; in the experiment with NCI/ADR-RES ovarian, 107%; in the experiment with T-47D breast, 86.7%; with MDA-MB-435 melanoma it was 93.4%; in the experiment with SW-620 colon, 94.2%. Moreover, the growth with MCF7 breast was 82.1%; with HCT-116 colon, 73.3%; in the experiment with HCC-2998 colon, 119%; with KM12 colon it was 101%.

Regarding `COc1ccc(C2SC(C)C(=O)N2CCc2cccs2)cc1OC` (centres undefined), the growth in the experiment on SR leukemia is 63.8%; in the experiment with RPMI-8226 leukemia, 68.8%; in the experiment on OVCAR-8 ovarian, 85.1%; in the experiment with OVCAR-5 ovarian it was 104%; with OVCAR-4 ovarian it was 62.8%; with SK-OV-3 ovarian, 102%. In addition, the growth in the experiment on IGROV1 ovarian was 79.6%; in the experiment with OVCAR-3 ovarian it was 95.3%; with NCI/ADR-RES ovarian, 86.1%; in the experiment with T-47D breast it was 52.9%; in the experiment with BT-549 breast, 76%; in the experiment with MDA-MB-435 melanoma, 98.3%. Besides, the growth in the experiment with SW-620 colon was 102%; in the experiment on MCF7 breast, 86.3%; in the experiment with HCT-116 colon, 78.4%; in the experiment on HCC-2998 colon, 84%; with KM12 colon, 96.3%.

In the case of `COc1ccc(Nc2[nH]n(C3=Nc4ccccc4Sc4ccccc43)c(=O)c2C#N)cc1`, the growth is 70.8% with SR leukemia; 37% in the experiment with RPMI-8226 leukemia; 40.2% with OVCAR-8 ovarian; 102% in the experiment with OVCAR-5 ovarian; 47.5% with OVCAR-4 ovarian; 53.5% in the experiment with SK-OV-3 ovarian. Besides, the growth with IGROV1 ovarian is 55.1%; in the experiment on OVCAR-3 ovarian, 52.4%; in the experiment with NCI/ADR-RES ovarian, 45.2%; in the experiment on T-47D breast, 17.9%; in the experiment on BT-549 breast, 52.8%; with MCF7 breast it was 30.7%. Also, the growth with HCT-116 colon is 30.6%; in the experiment on HCC-2998 colon, 40.8%; in the experiment with KM12 colon, 43.8%.

Take `Clc1nc(-c2ccccn2)nc2sc3c(c12)CCCCCC3`: the growth with SR leukemia was 66.3%; in the experiment with RPMI-8226 leukemia, 95.5%; with OVCAR-8 ovarian it was 87.1%; with OVCAR-5 ovarian, 108%; with OVCAR-4 ovarian it was 85.7%; with SK-OV-3 ovarian, 105%. Also, the growth in the experiment on IGROV1 ovarian was 89.8%; in the experiment on OVCAR-3 ovarian, 108%; in the experiment on NCI/ADR-RES ovarian it was 89.3%; in the experiment with T-47D breast it was 42.2%; in the experiment on BT-549 breast, 85.1%; with MDA-MB-435 melanoma, 91.4%. The growth in the experiment on SW-620 colon is 102%; with MCF7 breast, 54%; with HCT-116 colon it was 84.5%; in the experiment on HCC-2998 colon it was 63.4%; in the experiment on KM12 colon, 91.6%.

With `COc1ccc(-n2ncc3c2ccc2cc(S(=O)(=O)c4ccccc4)c(=O)n(C)c23)cc1`, the growth is 86.1% in the experiment on SR leukemia; 85.4% with RPMI-8226 leukemia; 65.4% with OVCAR-8 ovarian; 98.4% in the experiment with OVCAR-5 ovarian; 6.65% (active) in the experiment on OVCAR-4 ovarian; 83.5% with SK-OV-3 ovarian. Besides, the growth with IGROV1 ovarian was 109%; with OVCAR-3 ovarian, 91.1%; in the experiment on NCI/ADR-RES ovarian, 77.3%; in the experiment with T-47D breast, 90.6%; in the experiment on BT-549 breast it was 67.8%; in the experiment with MDA-MB-435 melanoma, 90.3%. Besides, the growth with SW-620 colon was 97.5%; in the experiment on MCF7 breast, 91%; in the experiment on HCT-116 colon, 78.3%; in the experiment on HCC-2998 colon, 102%; with KM12 colon it was 88.8%.
